Screens: PubChem, several laboratories
Most compounds without a hit are left out; they make up all but 4.6% or so of the library.
HSF1 activator: increases HSF-1 driven luciferase reporter signal; NIH3T3-HGL HSF-1 luciferase reporter, MG132, 8 h; 100% = twice DMSO control signal; activation, % at 9 µM; hit rate 1.7% among 300,000; AID 504408;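 active = mean replicate activation of at least 50% with a set share of replicates each reaching 50%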;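 also: 0% = median of the neutral control wells and 100% = twice that signal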
GAA850 FXN act: activators of GAA850 frataxin (FXN) promoter | activation, % at 6 µM | hit rate 0.56% among 360,000 | HEK293 lucGAA850 FXN promoter luciferase reporter, 24 h; percent of 10 µM SAHA response;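 active = activation above the average of all compounds screened plus 3 SD, cutoff fixed separately per campaign, cut at about 7.5% in these data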;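 also: 0% = DMSO wells and 100% = 10 µM SAHA wells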
HSF1 inh: HSF1 inhibition. AID 2098. activity change, negative = inhibition, % at 7.5 µM (by protocol). hit rate 0.77% among 300,000. NIH3T3-HGL HSE-luciferase, MG132-induced, luminescence 8 h; hits give low values;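 active = more than half of replicate wells show activity change below -50%, luminescence cut by over half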;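 also: luciferase reports HSF-1 transcriptional activity via heat shock element; 0% = median of DMSO wells and -100% = zero luminescence signal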
AHR activator: activators of human aryl hydrocarbon receptor. AHR-responsive luciferase reporter cells, luminescence. P35869. hit rate 2.5% among 320,000. activation, % at 5 µM; in the data active = activation above about 47%;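 also: 0% = vehicle wells and 100% = reference agonist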
Target sequence (P35869 whole entry, looked up): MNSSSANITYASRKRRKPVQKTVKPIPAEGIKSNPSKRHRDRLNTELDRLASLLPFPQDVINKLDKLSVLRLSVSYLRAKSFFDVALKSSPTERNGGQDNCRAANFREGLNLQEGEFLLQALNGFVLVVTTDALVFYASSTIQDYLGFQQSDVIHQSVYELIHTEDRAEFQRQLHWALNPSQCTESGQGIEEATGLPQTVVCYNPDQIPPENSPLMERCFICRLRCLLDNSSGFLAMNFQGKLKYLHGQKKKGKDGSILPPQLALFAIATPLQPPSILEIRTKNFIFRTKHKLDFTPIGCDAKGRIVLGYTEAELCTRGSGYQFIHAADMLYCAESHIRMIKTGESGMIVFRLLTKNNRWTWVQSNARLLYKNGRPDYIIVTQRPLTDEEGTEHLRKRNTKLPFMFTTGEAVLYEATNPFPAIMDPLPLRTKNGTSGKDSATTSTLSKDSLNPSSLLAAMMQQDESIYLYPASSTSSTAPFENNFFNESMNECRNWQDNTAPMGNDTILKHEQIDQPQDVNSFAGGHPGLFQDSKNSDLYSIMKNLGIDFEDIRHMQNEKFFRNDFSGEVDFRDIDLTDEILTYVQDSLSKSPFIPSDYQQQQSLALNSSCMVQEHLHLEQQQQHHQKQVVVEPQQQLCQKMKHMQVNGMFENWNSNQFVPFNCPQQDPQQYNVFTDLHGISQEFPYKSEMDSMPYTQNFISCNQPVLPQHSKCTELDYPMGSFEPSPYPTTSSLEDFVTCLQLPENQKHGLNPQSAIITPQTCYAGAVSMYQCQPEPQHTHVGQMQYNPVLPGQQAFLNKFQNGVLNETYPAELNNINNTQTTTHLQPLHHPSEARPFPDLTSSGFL
Active calls of the source: *; / = not tested or not shown.

SMILES | HSF1 activator | GAA850 FXN act | HSF1 inh | AHR activator
Cc1cc(C(=O)N/N=C/c2cc(Br)cc(Br)c2OC(=O)c2ccccc2)n[nH]1 | 3 | / | 2 | 11
O=C1COc2ccc(OCc3ccc(F)cc3)cc21 | 54* | 2 | 34 | -3
CC1CC2(CCCCC2)Nc2ccc3ccccc3c21 (configuration not stated) | 58* | -2 | 38 | 1
CCOC(=O)N1CCN(C(=O)CSC2=NS(=O)(=O)c3cc(Cl)ccc3N2)CC1 | -13 | 0 | -6 | 18
NC(=S)N/N=C\c1c(OCc2ccccc2Cl)ccc2ccccc12 | / | -2 | / | 70*
CCOc1ccc(S(=O)(=O)N2CCN(S(=O)(=O)c3ccc(C(C)=O)cc3)CC2)cc1 | 36 | 1 | 5 | 1
Cc1cccc(NC(=O)c2cc3ccccc3oc2=O)c1 | 30 | 3 | 20 | 4
CC1(C)OC(=O)N(c2ccccc2)C12C=Cc1c(ccc3ccccc13)O2 (configuration not stated) | 6 | 2 | 3 | 4
O=C(c1ccc(Cl)c(S(=O)(=O)N2CCCCCC2)c1)N1CCCC(C(F)(F)F)C1 (configuration not stated) | 5 | 1 | 9 | 0
CCN(CCNC(=O)c1ccc(CSc2nc3ccncc3[nH]2)cc1)c1ccccc1 | -5 | 0 | -6 | 15
CSc1ccc(-c2nc3cnccn3c2Nc2ccc3c(c2)OCO3)cc1 | 31 | 3 | 2 | 188*
CNc1ncc(C(=O)c2ccc(Cl)c(Cl)c2)s1 | 33 | 6 | 26 | 2
COc1cc(Cl)ccc1OCc1cc(C(=O)N2C[C@@H]3CCC[C@H]2C3)no1 | 56* | 5 | 32 | 21
Cc1cccc(NS(=O)(=O)c2cc3c4c(c2)CCN4C(=O)CC3)c1C | -3 | 1 | 3 | 1
CNNC(=S)Nc1cccc(SC)c1 | 20 | 2 | 10 | 3
C[C@@H]1CN([C@H](C)CO)S(=O)(=O)c2ccc(-c3cccc(C#N)c3)cc2O[C@H]1CN(C)C(=O)Nc1cc(F)ccc1F | / | -3 | / | /
Cc1csc(NC(=O)c2ccc(C)o2)n1 | -18 | 1 | -14 | 17
COCCNC(=O)Cn1cnc2c1c(=O)n(C)c(=O)n2C | 56* | 0 | 28 | -3
Cc1ccc(C(=O)NCc2ccc(N3CCN(C)CC3)cc2)cc1C | -75 | 1 | -69* | 2
CCOC(=O)c1c(NC(=O)Cn2nc(C(=O)O)c3ccccc3c2=O)sc(C)c1C | 10 | 2 | 1 | 1
O=[N+]([O-])c1ccccc1COc1ccc(Cl)c2cccnc12 | 44 | 5 | 11 | 72*
Cc1cc(C)nc(/N=C(\N)N2CCc3ccccc32)n1 | 19 | 6 | 9 | 54*
O=C(c1cccn2c(=O)c3cc4ccccc4cc3nc12)N1CCN(c2ccccc2)CC1 | 20 | / | 1 | 71*
CCOC(=O)c1[nH]c2cc3c(cc2c1NC(=O)CN1CCC2(CC1)OCCO2)OCO3 | -19 | 0 | -9 | 62*
COc1ccc(NC(=O)COC(=O)CNC(=O)c2cc(OC)c(OC)c(OC)c2)cc1 | 5 | -4 | -1 | 3
SMILES | HSF1 activator | GAA850 FXN act | HSF1 inh | AHR activator
Nc1ccc(Nc2nc(-c3ccncc3)cs2)cc1 | 18 | -2 | 0 | 91*
O=C(Nc1ccc(N2CCCCCC2)cc1)c1ccccc1Cl | 60* | -3 | 29 | 2
CCOC(=O)Cc1csc(N/N=C\c2ccccc2OC)n1 | 30 | 4 | 15 | 51*
Cc1cccc2cc3c(NC(=O)c4ccccn4)nn(C)c3nc12 | 1 | 1 | -8 | 49*
O=C(CCN1C(=O)/C(=C/C=C/c2ccccc2)SC1=S)Nc1ccccn1 | 48 | -1 | 45 | -5
O=C(c1cc(Br)c[nH]1)N1CCSCC1 | -86 | 1 | -84* | 3
Cc1ccc(C(=O)Nc2sc3c(c2C#N)CCCCC3)cc1C | -9 | 5 | 6 | 71*
CCOC(=O)Cn1c(S(=O)(=O)Cc2ccc(F)cc2)nc(-c2ccccc2)c1-c1ccccc1 | 89* | -6 | 40 | -1
Cc1sc(NC(=O)c2ccc(Br)s2)c(C(N)=O)c1C | 61* | 2 | 38 | 59*
CC(=O)N1CCc2[nH]c3ccccc3c2C1 | 12 | 3 | 4 | 6
c1ccc(C2=Nc3ccccc3SC2c2nc3ccccc3[nH]2)cc1 (configuration not stated) | 84* | / | 37 | 24
Cc1ccc(-n2[nH]c(C)c(/C=C3/C=Nc4ccccc43)c2=O)cc1C | 12 | 3 | -4 | 60*
Cc1nn2c(nc(N3CCOCC3)c3ccccc32)c1C=C(C#N)C#N | -6 | 3 | -2 | 4
CC(NC(=O)CCCN1C(=O)c2ccccc2C1=O)c1ccc2c(c1)CCCC2 (configuration not stated) | 203* | 2 | 118 | 2
COc1ccc([N+](=O)[O-])cc1NC(=O)c1ccc(Br)s1 | -6 | 2 | -4 | 52*
O=C(NC1CCCC1)NS(=O)(=O)c1ccccc1Cl | 1 | 1 | -7 | 1
O=C(Nc1cc(Cl)cc(Cl)c1)C1CC(=O)N(C2CCCC2)C1 (configuration not stated) | 15 | 1 | 4 | 4
O=C(N/C(=C/C=C/c1ccccc1)C(=O)N1CCOCC1)c1ccccc1Cl | 2 | 2 | 0 | 67*
CC(=O)Nc1ccc(NC(=O)C(F)(F)F)cc1 | -10 | -3 | 2 | -2
c1ccc(Oc2cccc(OCCn3cncn3)c2)cc1 | -69 | -1 | -57* | 0
O=C(O)Cn1c2c(c3ccccc31)CSc1ccc(Cl)cc1-2 | 269* | -1 | 192 | 23
CC(C)CN(C(=O)COC(=O)Cn1cnc2ccccc2c1=O)C1CCS(=O)(=O)C1 (configuration not stated) | -5 | -1 | 9 | -2
CCNc1nc(Nc2ccc(C)c(Cl)c2)c2cnn(C)c2n1 | -10 | 3 | -14 | 54*
Cc1cccc(C)c1NC(=O)CSc1nnc(Cn2nnc(-c3ccccc3)n2)n1-c1ccccc1 | 74* | 0 | 66 | 0
CCCCCOc1ccc(N2C(=O)CC(N(O)c3ccccc3)C2=O)cc1 (configuration not stated) | 40 | 3 | 15 | 2
SMILES | HSF1 activator | GAA850 FXN act | HSF1 inh | AHR activator
O=C(Nc1nc2c(Cl)cccc2s1)C1CC1 | -5 | -1 | 6 | 55*
COc1ccccc1CCNC(=O)C1CCC(=O)N(C2CC2)C1 (configuration not stated) | -13 | 0 | -2 | 0
Cc1ccc2nc(C)cc(N/N=C/c3cccc(O)c3)c2c1 | 0 | 1 | 5 | 13
Cc1ccc2ncc(NC(=O)c3ccc(F)cc3)c(=O)n2c1 | -7 | 1 | 7 | 2
CCN(CC)CCCNc1nc(-c2ccccc2)nc2ccccc12 | 12 | 0 | 3 | 4
CNc1c(NS(=O)(=O)c2ccc(CC(C)C)cc2)c(=O)oc2ccccc12 | 3 | -2 | 1 | -1
COc1ccccc1N1CCN(Cc2cc3c(cc2[N+](=O)[O-])OCO3)CC1 | 3 | 1 | -3 | 4
COc1ccc(C)cc1NS(=O)(=O)c1ccc(NC(=O)CN(c2cc([N+](=O)[O-])ccc2C)S(C)(=O)=O)cc1 | 21 | -1 | 18 | 48*
COc1ccc(Cl)cc1NC(=O)CN(C)C(=O)Cn1cnc2c1c(=O)n(C)c(=O)n2C | -80 | 3 | -74* | -2
CCc1cc[n+](C2=C([O-])c3ccccc3C(=O)/C2=N\S(=O)(=O)c2cccs2)cc1 | 30 | -1 | 19 | 68*
Cc1ccc(C#N)c(SCc2cc3c(cc2Cl)OCO3)n1 | -1 | 0 | 9 | 51*
